PBM binding z-score data for six sequences are collected here from the supplement of paper PMC6555819.

Assay in all cases: PBM binding z-score (relative to random genomic background probes); higher = stronger binding; sequences stand for … in GC…GCGATTGACAGCGTAGAATGAAGG
In assay [1] the test system is FXR:RXRa (NR concentration 270 nM, RXRa partner concentration 90 nM). Summed up: (§1)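 Custom Agilent 4×180K protein-binding microarrays carried double-stranded probes, each with a 34-nt variable region. These regions held direct-repeat seeds, single-nucleotide variants, half-site ablations and random human genomic background sequences. Ligand-free nuclear receptor dimers were incubated on the arrays for 1 h, antibodies against each partner (one per run) detected binding, and scanned fluorescence was regression-normalized. Binding z-scores take the random background probes as reference.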

Assay [2] deals with LXRa:RXRa (NR concentration 270 nM, RXRa partner concentration 90 nM). Summed up:
as §1

Assay [3] deals with LXRa homodimer (NR concentration 270 nM). The procedure, abridged: as §1
Assay [4] has as its system LXRb:RXRa (NR concentration 270 nM, RXRa partner concentration 90 nM). Summed up:
as §1

For assay [5], the system named is LXRb homodimer (NR concentration 270 nM). Summed up:
as §1

The test system of assay [6] is PPARa:RXRa (NR concentration 270 nM, RXRa partner concentration 90 nM). Summed up: as §1
The subject of assay [7] is PPARg:RXRa (NR concentration 180 nM, RXRa partner concentration 90 nM). The procedure, abridged: as §1
The subject of assay [8] is PPARg:RXRa 270nM:90nM, anti-RXR (NR concentration 270 nM, RXRa partner concentration 90 nM). The procedure, abridged:
as §1

Assay [9] concerns PPARg:RXRa 30nM:10nM, anti-RXR (NR concentration 30 nM, RXRa partner concentration 10 nM). The procedure, abridged: as §1
For assay [10], the system named is PPARg:RXRa 90nM:30nM, anti-RXR (NR concentration 90 nM, RXRa partner concentration 30 nM). Summed up:
as §1

Assay [11] deals with PPARg:RXRa DBDmut IVT, anti-RXR (DBD mutation: RXRa K156A/R161A, NR concentration 270 nM, RXRa partner concentration 90 nM). The procedure, abridged: as §1
The subject of assay [12] is PPARg:RXRa IVT, anti-PPARg (NR concentration 270 nM, RXRa partner concentration 90 nM). Summed up:
as §1

Assay [13] has as its system PPARg DBDmut:RXRa IVT, anti-PPARg (DBD mutation: PPARg1 K132A/R137A, NR concentration 270 nM, RXRa partner concentration 90 nM). Summed up:
as §1

Assay [14] has as its system PPARg DBDmut IVT, anti-PPARg (DBD mutation: PPARg1 K132A/R137A, NR concentration 270 nM). Summed up: as §1
Assay [15] relates to PPARg homodimer (NR concentration 180 nM). The procedure, abridged:
as §1

The test system of assay [16] is PXR:RXRa (NR concentration 270 nM, RXRa partner concentration 90 nM). The procedure, abridged: as §1
Assay [17] concerns PXR homodimer (NR concentration 270 nM). Summed up: as §1
Assay [18] concerns RARa:RXR (NR concentration 270 nM, RXRa partner concentration 90 nM). Summed up:
as §1

The subject of assay [19] is RARa homodimer (NR concentration 270 nM). The procedure, abridged: as §1
In assay [20] the test system is RARb:RXRa (NR concentration 270 nM, RXRa partner concentration 90 nM). Summed up: as §1

Consider ACTATTAGTTGACACGAGGGCAACCGATAGGTTG, for which the PBM binding z-score in assay [1] turned out to be 1.1; in assay [2], 1.04; in assay [3], 0.219; in [4] it was 0.64; in assay [5], 0.129; in assay [6] it was 1.21. For the same sequence, the PBM binding z-score was 1.06 in assay [7]; 0.472 in assay [8]; 0.354 in assay [9]; 0.356 in [10]; 0.272 in assay [11]; 1.04 in assay [12]. The PBM binding z-score in assay [13] worked out at 0.784; in assay [14], 0.778; in assay [15], 0.695; in assay [16], 1.75; in assay [17], 0.634; in [18], 1.74. Moreover, the results for the PBM binding z-score in [19] and in assay [20] were 0.708 and 1.59, respectively.

Turning to ATCTCTAGGTAAGACTCAGTCCAGTGAAGAACGC, the PBM binding z-score was 0.392 in assay [1]; 0.554 in [2]; -0.00583 in [3]; -0.0175 in [4]; 0.668 in assay [5]; -0.0468 in assay [6]. Also, the PBM binding z-score in [7] was found to be 0.17; in assay [8], 0.258; in assay [9], 0.405; in assay [10], 0.142; in assay [11], 1.91; in assay [12] it was 1.22. The PBM binding z-score in assay [13] is -0.449; in [14], 2; in assay [15], 0.717; in assay [16] it was -0.0905; in [17] it was 0.481; in assay [18], -0.0301. Moreover, the PBM binding z-score worked out at 0.973 in [19] and 0.0795 in assay [20].

With TAGCCTACGTCATGGGCCAGTATACCACGCGAAC, the PBM binding z-score is -0.49 in assay [1]; -0.556 in assay [2]; -0.342 in assay [3]; -0.379 in assay [4]; -0.666 in assay [5]; -0.649 in [6]. The PBM binding z-score in assay [7] was 0.599; in assay [8], -0.711; in assay [9], -0.624; in assay [10], -0.961; in [11] it was -0.818; in assay [12], -0.288. The PBM binding z-score is -0.41 in [13]; -0.97 in assay [14]; -0.836 in assay [15]; -0.57 in [16]; -0.465 in assay [17]; -0.541 in [18]. The figures for the PBM binding z-score in assay [19] and in [20] were -1.11 and -0.332, respectively.

TCTAGCAAGCCAGAGGGTCACTCAAGAGGTACGG: the PBM binding z-score in [1] is 0.763; in [2], 0.684; in assay [3], -0.557; in assay [4], 1.04; in [5] it was -1.21; in assay [6], 2. Also, the PBM binding z-score was 0.737 in assay [7]; 1.3 in assay [8]; 1.51 in assay [9]; 1.28 in assay [10]; 0.615 in [11]; -0.0358 in assay [12]. The PBM binding z-score in [13] was -1.2; in assay [14], -1.18; in [15], 0.24; in assay [16], 0.871; in assay [17], -0.204; in assay [18] it was 1.96. In addition, the PBM binding z-score was -0.908 in assay [19] and 1.62 in assay [20].

Turning to AGAATGAGGTTAAGATCAGGTAAACAGAATACAT, the PBM binding z-score in [1] was 2.45; in assay [2] it was 4; in [3], -0.00313; in [4] it was 2.24; in assay [5], -0.136; in assay [6] it was 3.9. Further, the PBM binding z-score in assay [7] turned out to be 2.61; in assay [8] it was 2.31; in assay [9], 0.859; in assay [10], 1.75; in assay [11], 2.37; in assay [12] it was 2.93. The PBM binding z-score came out at 1.7 in assay [13]; 0.933 in assay [14]; 0.782 in assay [15]; 1.52 in [16]; 0.259 in [17]; 2.3 in assay [18]. Also, the PBM binding z-score in assay [19] is 0.662; in assay [20], 1.98.

Consider CAGACTAGGTCAAGGTCAAAGTCGGTTTGTGCCA, for which the PBM binding z-score was 6.13 in [1]; 5.42 in assay [2]; 3.5 in [3]; 4.36 in [4]; 0.864 in assay [5]; 5.62 in assay [6]. Moreover, the PBM binding z-score was 7.72 in assay [7]; 7.03 in assay [8]; 5.17 in [9]; 6.78 in assay [10]; 7.69 in assay [11]; 7.9 in assay [12]. Further, the PBM binding z-score in [13] was determined as 3.1; in [14], 0.467; in assay [15], 3.79; in assay [16] it was 5.16; in assay [17] it was 1.76; in assay [18] it was 5.07. Besides, the PBM binding z-score was determined as 1.4 in [19] and 5.05 in [20].
